# Inconclusive results are not listed. Entries that show only a call come without a potency. Unmarked numbers belong to inactive results. The source made the active and inactive calls. Calls come from the whole dose curve; as a rule, active = well fitted curve in the direction sought with a large enough effect; inconclusive = small, poorly fitted or top-dose-only effect, or another doubt; inactive = no such curve, though single readings can be large; an effect the other way counts as inactive or inconclusive.
# Legend:
# [1] = qHTS of pediatric cancer cell lines to identify multiple opportunities for drug repurposing: Primary screen for BT-12 cells (AID 1347101); note: nearly all actives have a fitted effect of over 25% in size; note: potency is the fitted concentration of half-maximal effect
# In short: (§1)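 Cells (500-1,000/well) rested 5 h, then received compounds for 48 h; metabolically active cells were measured by CellTiter-Glo luminescence. Final concentrations spanned up to 46 µM (MIPE, 11-point) or 0.59 nM-46 µM (NPC, 8-point) in primary screens, 11-point in follow-ups.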
# [2] = qHTS of pediatric cancer cell lines to identify multiple opportunities for drug repurposing: Primary screen for Rh18 cells (AID 1347102); note: nearly all actives have a fitted effect of over 65% in size; note: potency is the fitted concentration of half-maximal effect
# In short: (§2)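 Cells (500-1,000/well) in growth media were settled 5 h at 37 degrees C, then given compounds for 48 h. Viability was read as CellTiter-Glo luminescence. Primary runs used MIPE at 11 points (0.78 nM-46 µM) and NPC at 8 points (0.59 nM-46 µM); follow-ups used 11 points.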
# [3] = qHTS of pediatric cancer cell lines to identify multiple opportunities for drug repurposing: Primary screen for OHS-50 cells (AID 1347103); note: nearly all actives have a fitted effect of over 40% in size; note: potency is the fitted concentration of half-maximal effect
# In short: as §1
# [4] = qHTS of pediatric cancer cell lines to identify multiple opportunities for drug repurposing: Primary screen for MG 63 (6-TG R) cells (AID 1347105); note: nearly all actives have a fitted effect of over 50% in size; note: potency is the fitted concentration of half-maximal effect
# In short: (§3)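 CRCs from 8- or 11-point titrations (lowest final 0.59 nM NPC, 0.78 nM MIPE). Cell viability: CellTiter-Glo after 48 h incubation, 15 min room-temperature development, luminescence imaging.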
# [5] = qHTS of pediatric cancer cell lines to identify multiple opportunities for drug repurposing: Primary screen for control Hh wild type fibroblast cells (AID 1347106); note: nearly all actives have a fitted effect of over 55% in size; note: potency is the fitted concentration of half-maximal effect;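 for activity change, negative = cytotoxic: series mostly up to about 46 µM; a drop in luminescence marks cytotoxicity and a rise apparent proliferation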
# In short: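 Viability after 48 h compound treatment at 37C, 500-1,000 cells/well, read as ATP luminescence with CellTiter-Glo. Primary screens used 11-point (MIPE, 0.78 nM-46 µM) or 8-point (NPC, 0.59 nM-46 µM) final concentrations; follow-up screens used 11-point dilutions.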
# [6] = qHTS of pediatric cancer cell lines to identify multiple opportunities for drug repurposing: Primary screen for Rh30 cells (AID 1347107); note: series mostly up to about 46 µM; nearly all actives have a fitted effect of over 75% in size
# In short: as §2
# [7] = qHTS of pediatric cancer cell lines to identify multiple opportunities for drug repurposing: Primary screen for Rh41 cells (AID 1347108); note: nearly all actives have a fitted effect of over 70% in size; note: potency is the fitted concentration of half-maximal effect;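 for activity change, negative = cytotoxic: series mostly up to about 46 µM; luminescence drop marks cytotoxic hits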
# In short: as §3
# [8] = qHTS of pediatric cancer cell lines to identify multiple opportunities for drug repurposing: Primary screen for RD cells (AID 1347104); note: nearly all actives have a fitted effect of over 55% in size; note: potency is the fitted concentration of half-maximal effect
# In short: as §3
# [9] = qHTS of pediatric cancer cell lines to identify multiple opportunities for drug repurposing: Confirmatory screen for NB1643 cells (AID 1347109); note: potency is the fitted concentration of half-maximal effect; nearly all actives have a fitted effect of over 45% in size
# In short: as §2
# [10] = qHTS of pediatric cancer cell lines to identify multiple opportunities for drug repurposing: Confirmatory screen for A673 cells (AID 1347110); settings: A673 Ewing sarcoma cell viability;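 note: potency is the fitted concentration of half-maximal effect; cells exposed to compound for 48 h before the viability read; nearly all actives have a fitted effect of over 65% in size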
# In short: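 Concentration-response curves came straight from titrations: 11 points (0.78 nM to 46 µM) for MIPE and several concentrations (0.59 nM to 46 µM) for NPC in primary, 11 points in follow-up. Readout: ATP luminescence at 48 h.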
# [11] = qHTS of pediatric cancer cell lines to identify multiple opportunities for drug repurposing: Confirmatory screen for SK-N-MC cells (AID 1347111); settings: SK-N-MC cell viability;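 note: potency is the fitted concentration of half-maximal effect; cells exposed to compound for 48 h before the readout; nearly all actives have a fitted effect of over 70% in size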
# In short: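 Metabolically active cells were quantified by ATP-dependent luminescence (CellTiter-Glo, 15 min at room temperature) following 48 h treatment. Cells had been plated at 500-1,000 per well and settled for 5 h beforehand.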
# [12] = qHTS of pediatric cancer cell lines to identify multiple opportunities for drug repurposing: Confirmatory screen for DAOY cells (AID 1347114); note: nearly all actives have a fitted effect of over 65% in size; note: potency is the fitted concentration of half-maximal effect
# In short: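 Viability measured as metabolically active cells via CellTiter-Glo luminescence following 48 hours of compound exposure, 11-point dilutions in confirmatory testing. 500-1,000 cells/well plated 5 hours before dosing; controls were DMSO and 2.3 µM bortezomib.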
# [13] = qHTS of pediatric cancer cell lines to identify multiple opportunities for drug repurposing: Confirmatory screen for NB-EBc1 cells (AID 1347115);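 note: cells exposed to compound for 48 h before the viability read; nearly all actives have a fitted effect of over 45% in size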; note: potency is the fitted concentration of half-maximal effect
# In short: as §2
# [14] = qHTS of pediatric cancer cell lines to identify multiple opportunities for drug repurposing: Confirmatory screen for TC32 cells (AID 1347118); settings: TC32 Ewing sarcoma cells viability qHTS;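 note: potency is the fitted concentration of half-maximal effect; cells exposed to compound for 48 h before the read; nearly all actives have a fitted effect of over 65% in size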
# In short: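 qHTS, TC32, 48 h drug treatment, CellTiter-Glo luminescence as a proxy for metabolically active cells; primary top concentration 46 µM (MIPE 11-pt, NPC 8-pt); confirmatory 11-pt.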
# [15] = qHTS of pediatric cancer cell lines to identify multiple opportunities for drug repurposing: Confirmatory screen for control Hh wild type fibroblast cells (AID 1347121); note: nearly all actives have a fitted effect of over 70% in size
# In short: as §2
# [16] = qHTS of pediatric cancer cell lines to identify multiple opportunities for drug repurposing: Confirmatory screen for LAN-5 cells (AID 1347113)
# In short: as §2
# [17] = qHTS of pediatric cancer cell lines to identify multiple opportunities for drug repurposing: Confirmatory screen for BT-37 cells (AID 1347117); settings: BT-37 pediatric cancer cells, viability; note: potency is the fitted concentration of half-maximal effect; nearly all actives have a fitted effect of over 55% in size
# In short: as §2
# [18] = qHTS of pediatric cancer cell lines to identify multiple opportunities for drug repurposing: Confirmatory screen for MG 63 (6-TG R) cells (AID 1347119); note: nearly all actives have a fitted effect of over 55% in size; note: potency is the fitted concentration of half-maximal effect
# In short: as §2
# [19] = qHTS of pediatric cancer cell lines to identify multiple opportunities for drug repurposing: Confirmatory screen for BT-12 cells (AID 1347112)
# In short: as §2
compound,measurement,setting,value
CC(=O)c1ccc(OCC(=O)N2CCCCC2)cc1,Potency,[1],inactive
same,Potency,[2],inactive
same,Potency,[3],inactive
same,Potency,[4],inactive
same,Potency,[5],inactive
same,Potency,[6],inactive
same,Potency,[7],inactive
CCOC(=O)c1ccccc1O,Potency,[1],inactive
same,Potency,[2],inactive
same,Potency,[3],inactive
same,Potency,[8],inactive
same,Potency,[4],inactive
same,Potency,[5],inactive
same,Potency,[6],inactive
same,Potency,[7],inactive
same,Potency,[9],14.7 µM (active)
same,Potency,[10],3.29 µM (active)
same,Potency,[11],1.65 µM (active)
same,Potency,[12],inactive
same,Potency,[13],inactive
same,Potency,[14],1.47 µM (active)
same,Potency,[15],inactive
O=C(O)Cc1ccc(-c2ccccc2)cc1,Potency,[1],inactive
same,Potency,[2],inactive
same,Potency,[3],inactive
same,Potency,[8],inactive
same,Potency,[4],inactive
same,Potency,[5],inactive
same,Potency,[6],inactive
same,Potency,[7],inactive
O=C(O)c1ccccc1Nc1cccc(C(F)(F)F)c1,Potency,[1],inactive
same,Potency,[2],inactive
same,Potency,[3],inactive
same,Potency,[8],inactive
same,Potency,[4],inactive
same,Potency,[5],inactive
same,Potency,[6],inactive
same,Potency,[7],inactive
CCOc1ccc2nc(S(N)(=O)=O)sc2c1,Potency,[1],inactive
same,Potency,[2],inactive
same,Potency,[3],inactive
same,Potency,[8],inactive
same,Potency,[4],inactive
same,Potency,[5],inactive
same,Potency,[6],inactive
same,Potency,[7],inactive
O=C(O)/C=C\C(=O)O,Potency,[1],inactive
same,Potency,[2],inactive
same,Potency,[3],inactive
same,Potency,[8],inactive
same,Potency,[4],inactive
same,Potency,[5],inactive
same,Potency,[6],inactive
same,Potency,[7],inactive
CCCCCCCCCCCCOCCO,Potency,[1],inactive
same,Potency,[2],inactive
same,Potency,[3],inactive
same,Potency,[8],inactive
same,Potency,[4],inactive
same,Potency,[5],inactive
same,Potency,[6],inactive
same,Potency,[7],inactive
N=C1N=C(N)c2cc3ccccc3cc21,Potency,[1],25.2 µM (active)
same,Potency,[2],48.6 µM (active)
same,Potency,[3],17.8 µM (active)
same,Potency,[8],34.4 µM (active)
same,Potency,[4],24.3 µM (active)
same,Potency,[7],30.6 µM (active)
same,Potency,[9],33.9 µM (active)
same,Potency,[10],38 µM (active)
same,Potency,[11],17 µM (active)
same,Potency,[16],38 µM (active)
same,Potency,[12],42.7 µM (active)
same,Potency,[17],38 µM (active)
same,Potency,[14],17 µM (active)
same,Potency,[18],19.1 µM (active)
O=C(OCc1ccccc1)c1ccccc1,Potency,[1],inactive
same,Potency,[2],inactive
same,Potency,[3],inactive
same,Potency,[8],inactive
same,Potency,[4],inactive
same,Potency,[5],inactive
same,Potency,[6],inactive
same,Potency,[7],inactive
O=C(O)Cc1cccc(-c2cc(CCCCCCc3ccc(O[C@H]4O[C@H](CO)[C@@H](O)[C@H](O)[C@@H]4O)c(-c4cccc(CC(=O)O)c4)c3)ccc2O[C@H]2O[C@H](CO)[C@@H](O)[C@H](O)[C@@H]2O)c1,"activity change, negative = cytotoxic",[1],15.7% [at 0.745 µM]
same,"activity change, negative = cytotoxic",[2],18.6% [at 0.597 µM]
same,"activity change, negative = cytotoxic",[3],10.4% [at 0.73 µM]
same,"activity change, negative = cytotoxic",[8],16.2% [at 0.597 µM]
same,"activity change, negative = cytotoxic",[4],-10.3% [at 0.597 µM]
same,"activity change, negative = cytotoxic",[5],2.02% [at 0.597 µM]
same,"activity change, negative = cytotoxic",[6],18.7% [at 0.597 µM]
same,"activity change, negative = cytotoxic",[7],21.7% [at 0.597 µM]
CC1(C)S[C@@H]2[C@H](NC(=O)[C@H](N)c3ccccc3)C(=O)N2[C@H]1C(=O)O,Potency,[1],inactive
same,Potency,[2],inactive
same,Potency,[3],inactive
same,Potency,[8],inactive
same,Potency,[4],inactive
same,Potency,[5],inactive
same,Potency,[6],inactive
same,Potency,[7],inactive
Nc1ccc(O)c(C(=O)O)c1,Potency,[1],inactive
same,Potency,[2],inactive
same,Potency,[3],inactive
same,Potency,[8],inactive
same,Potency,[4],inactive
same,Potency,[5],inactive
same,Potency,[6],inactive
same,Potency,[7],inactive
Cc1ccc(C(=O)c2ccc(CC(=O)O)n2C)cc1,Potency,[1],inactive
same,Potency,[2],inactive
same,Potency,[3],inactive
same,Potency,[8],inactive
same,Potency,[4],inactive
same,Potency,[5],inactive
same,Potency,[6],inactive
same,Potency,[7],inactive
[O-][n+]1ccccc1SSc1cccc[n+]1[O-],Potency,[1],0.12 µM (active)
same,Potency,[2],0.517 µM (active)
same,Potency,[3],0.338 µM (active)
same,Potency,[8],0.0731 µM (active)
same,Potency,[4],0.184 µM (active)
same,Potency,[5],11.6 µM (active)
same,Potency,[9],1.15 µM (active)
same,Potency,[10],1.62 µM (active)
same,Potency,[11],0.456 µM (active)
same,Potency,[19],3.23 µM (active)
same,Potency,[16],0.288 µM (active)
same,Potency,[13],2.57 µM (active)
same,Potency,[17],0.811 µM (active)
same,Potency,[14],1.29 µM (active)
same,Potency,[18],inactive
same,Potency,[15],inactive
CN(C)[C@@H]1C(=O)C(C(=O)NCN2CCCC2)=C(O)[C@@]2(O)C(=O)C3=C(O)c4c(O)cccc4[C@@](C)(O)C3C[C@@H]12 (some centres undefined),Potency,[1],inactive
same,Potency,[2],inactive
same,Potency,[3],inactive
same,Potency,[8],inactive
same,Potency,[4],inactive
same,Potency,[5],inactive
same,Potency,[6],inactive
same,Potency,[7],inactive
COc1cc2c3cc1Oc1cc(ccc1O)C[C@@H]1c4c(cc(OC)c(O)c4Oc4ccc(cc4)C[C@@H]3N(C)CC2)CC[N+]1(C)C,Potency,[1],inactive
same,Potency,[2],inactive
same,Potency,[3],inactive
same,Potency,[8],inactive
same,Potency,[4],inactive
same,Potency,[5],inactive
same,Potency,[6],inactive
same,Potency,[7],inactive
c1ccc2sc(SN3CCOCC3)nc2c1,Potency,[1],inactive
same,Potency,[2],inactive
same,Potency,[3],inactive
same,Potency,[8],inactive
same,Potency,[4],inactive
same,Potency,[5],inactive
same,Potency,[6],inactive
same,Potency,[7],inactive
C/C(=N\O)c1ccc(OCC(=O)N2CCCCC2)cc1,Potency,[1],inactive
same,Potency,[2],inactive
same,Potency,[3],inactive
same,Potency,[8],inactive
same,Potency,[4],inactive
same,Potency,[5],inactive
same,Potency,[6],inactive
same,Potency,[7],inactive
